The values below come from PubChem BioAssay AID720706 (Broad Institute, 2013).

Each structure is given as a SMILES string. In all, about 350,000 compounds went through this assay and about 5,500 (1.6%) were called active. This is one part of a sample in which actives are shown more often than they occur.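 The calls were made as follows: active = significant combined selectivity score with lowered wild-type GFP, culture density cut under 30%, mutant RFP and density less affected; inactive = any of these conditions unmet.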

The nature of the assay: reduced GFP signal of wild-type E. coli, primary screen, bacterial rRNA inhibitor project, GFP/RFP fluorescence, OD600, single point (AID 720706). The conditions noted are these: E. coli WT GFP vs humanized-ribosome RFP mutants, 24 h; GFP signal change (wild-type ribosome): stronger effect = lower value, DMSO median 0, no signal -100; OD600 change: measured here: OD600 growth, DMSO median 0, no signal -100; RFP signal change: measured here: RFP humanized mutant strains, DMSO median 0, no signal -100, concentration not given here.
In the case of `NC(=O)c1ccccc1N(Cc1ccccc1)S(=O)(=O)c1ccccc1`, the GFP signal change (wild-type ribosome) is -4.05% (inactive), the OD600 change is -16.6% and the RFP signal change worked out at -0.699%.
In the case of `O=C(c1ccccc1)N1CC(=O)N2[C@@H](CO)[C@H](c3ccc(C#CCC4CCCC4)cc3)[C@@H]2C1`, the GFP signal change (wild-type ribosome) is -0.385% (inactive), the OD600 change was 4.12% and the RFP signal change was 15.8%.
Taken in the same sequence, the figures for `O=C(/C=C/c1ccc(OCc2c(F)cccc2Cl)cc1)N1CCOCC1` were -49% (inactive), -72.9% and -13.9%.
`COc1ccccc1C#Cc1ccc2c(c1)O[C@@H](CN(C)Cc1cncnc1)[C@H](C)CN([C@@H](C)CO)S2(=O)=O`: the GFP signal change (wild-type ribosome) was -12.1% (inactive), the OD600 change amounted to -13.6% and the RFP signal change is 10%.
As to `C[C@@H]1CN([C@@H](C)CO)S(=O)(=O)c2ccc(Br)cc2O[C@H]1CN(C)S(=O)(=O)c1ccccc1`, the GFP signal change (wild-type ribosome) is -30.9% (inactive), the OD600 change is -59.2% and the RFP signal change was 14%.
In the case of `O=C(NNS(=O)(=O)c1ccccc1)c1cnn(-c2ccc(Cl)cc2)c1C(F)(F)F`, the GFP signal change (wild-type ribosome) was -40.1% (active), the OD600 change is 20.1% and the RFP signal change stood at 3.85%.
In the case of `C[C@H]1CCCCO[C@H](CN(C)Cc2ccccc2)[C@@H](C)CN([C@@H](C)CO)C(=O)c2cc(NS(C)(=O)=O)ccc2O1`, the GFP signal change (wild-type ribosome) is 2.67% (inactive), the OD600 change is 3.64% and the RFP signal change is -3.91%.
Take `Cc1nc2ccc(NC(=O)C3CCCCC3)cc2s1`: the GFP signal change (wild-type ribosome) is -1.32% (inactive), the OD600 change was -0.83% and the RFP signal change was -0.607%.
Taken in the same sequence, the figures for `COc1ccc(N2CCN(C(=O)CCNC(=O)c3ccc(Br)cc3)CC2)cc1` were 4.67% (inactive), 3.67% and -1.33%.
Taken in the same sequence, the figures for `O=C(C1CCC1)N1CC2(C1)[C@H](c1ccccc1)[C@H](CO)N2Cc1nccs1` were 2.78% (inactive), 3.6% and -2.04%.
Regarding `COc1cccc(NC(=O)C2CCCN(c3ncnc4c3nc3n4CCCCC3)C2)c1` (stereo unspecified), the GFP signal change (wild-type ribosome) is -27.7% (inactive), the OD600 change came out at -29.9% and the RFP signal change was determined as -2.84%.
With `CCCC#Cc1cnc2c(c1)C(=O)N([C@H](C)CO)C[C@@H](C)[C@@H](CN(C)C(=O)Nc1ccccc1OC)O2`, the GFP signal change (wild-type ribosome) was 4.88% (inactive), the OD600 change is 7.2% and the RFP signal change was determined as -1.58%.
For `Cc1cc2c(cc1C)[n+](C)cn2CC(O)COCC1CC=CCC1` (stereo unspecified), the GFP signal change (wild-type ribosome) was -29.3% (active), the OD600 change was -16.1% and the RFP signal change was found to be 3.07%.
Taken in the same sequence, the figures for `CN(C)Cc1cn(CC[C@H]2CC[C@H](NS(=O)(=O)c3ccccc3)[C@@H](CO)O2)nn1` were -1.38% (inactive), 8.8% and -1.73%.
For the molecule `Oc1c(Br)cc(/C=N/NC(=S)NCC2CCCO2)cc1Br` (stereo unspecified), the GFP signal change (wild-type ribosome) is -32.6% (active), the OD600 change amounted to -2.28% and the RFP signal change is 0.247%.
For `COc1ccc(CNC(=O)COC(=O)c2ccc(C)c(S(=O)(=O)N3CCOCC3)c2)cc1OC`, the GFP signal change (wild-type ribosome) was -1.36% (inactive), the OD600 change was found to be -0.45% and the RFP signal change was 4.29%.
Turning to `CN(C)CC#Cc1ccc([C@@H]2[C@H](CO)N3CCCCN(C(=O)NC4CCCC4)C[C@@H]23)cc1`, the GFP signal change (wild-type ribosome) was 5.92% (inactive), the OD600 change turned out to be 4.22% and the RFP signal change was 0.0255%.
Take `COc1ccc(C#Cc2ccc([C@H]3[C@@H](CO)N4CCCCN(S(=O)(=O)c5cn(C)cn5)C[C@H]34)cc2)cc1`: the GFP signal change (wild-type ribosome) was -58.4% (inactive), the OD600 change was -77.4% and the RFP signal change was -16.4%.
For the molecule `CC(C)[C@@H]1COCc2cnnn2CCC[C@H](C)C(=O)N1`, the GFP signal change (wild-type ribosome) was 1.6% (inactive), the OD600 change is 7.64% and the RFP signal change turned out to be 1.53%.
Consider `COC(=O)c1cc(OC)ccc1-c1ccc(OC)cc1`, for which the GFP signal change (wild-type ribosome) was -32.6% (active), the OD600 change was -15.3% and the RFP signal change was -6.08%.
On to `COc1ccc2c3c([nH]c2c1)[C@@H](CO)N(C(=O)CN1CCOCC1)CC31CCN(C)CC1`, for which the GFP signal change (wild-type ribosome) was 1.95% (inactive), the OD600 change was 7.83% and the RFP signal change was 0.695%.
As for `COC(=O)c1ccc(CSc2nc3ccccc3c(=O)n2-c2cccc(OC)c2)o1`, the GFP signal change (wild-type ribosome) was 1.15% (inactive), the OD600 change is -0.729% and the RFP signal change was 0.461%.
Turning to `COc1ccc(C(C)(O)c2nc(-c3ccc(C)c(C)c3)cs2)cc1` (stereo unspecified), the GFP signal change (wild-type ribosome) is -26.3% (inactive), the OD600 change is -43.5% and the RFP signal change is 0.438%.
On to `NN=C(NN=Cc1ccccc1)c1ccccc1`, for which the GFP signal change (wild-type ribosome) was 3.05% (inactive), the OD600 change is 19.4% and the RFP signal change was -0.189%.
Regarding `C[C@H](CO)N1C[C@H](C)[C@H](CN(C)Cc2ccncc2)Oc2ccc(NC(=O)Nc3ccc(F)cc3)cc2C1=O`, the GFP signal change (wild-type ribosome) is 0.717% (inactive), the OD600 change is -2.2% and the RFP signal change was determined as -2.45%.
For the molecule `Cc1ccccc1-c1cnc2c(c1)C(=O)N([C@H](C)CO)C[C@H](C)[C@@H](CN(C)C(=O)c1ccccc1)O2`, the GFP signal change (wild-type ribosome) was -6.69% (inactive), the OD600 change is 1.45% and the RFP signal change is 1.42%.
Consider `CC(=O)NC(c1ccccc1)c1nc(-c2cccc(C(C)C)c2)cs1` (stereo unspecified), for which the GFP signal change (wild-type ribosome) was 2.35% (inactive), the OD600 change was -27.5% and the RFP signal change was 4.32%.
Take `C[C@H](CO)N1C[C@H](C)[C@H](CN(C)S(=O)(=O)c2cccs2)Oc2c(NS(=O)(=O)c3ccc(Cl)cc3)cccc2C1=O`: the GFP signal change (wild-type ribosome) was -5.17% (inactive), the OD600 change was -6.49% and the RFP signal change came to 3.43%.
Regarding `Cc1ccccc1S(=O)(=O)NC(=O)C1(C)CCN1C(=O)C1(c2ccc(Cl)cc2)CC1` (stereo unspecified), the GFP signal change (wild-type ribosome) is -15.3% (active), the OD600 change was 13% and the RFP signal change was 7.67%.
In the case of `O=[N+]([O-])c1cc2ccccc2nc1-c1ccccc1`, the GFP signal change (wild-type ribosome) was 11.2% (inactive), the OD600 change was -0.7% and the RFP signal change is -0.455%.
On to `O=C(N[C@@H](Cc1ccccc1)C(=O)OCc1ccccc1)c1nc[nH]c1C(=O)N[C@@H](Cc1ccccc1)C(=O)OCc1ccccc1`, for which the GFP signal change (wild-type ribosome) is 8.68% (inactive), the OD600 change is 15.5% and the RFP signal change is -0.702%.
Consider `CNC[C@@H]1Oc2ccc(N(C)C)cc2CC(=O)N(C)C[C@@H]1C`, for which the GFP signal change (wild-type ribosome) was -0.679% (inactive), the OD600 change stood at 1.44% and the RFP signal change was -1.38%.
